Source: the supplement of paper PMC8975748
Where a name gives a salt, the structure may show the parent alone. ± gives the standard deviation of the averaged measurements.

What was measured:
[1] = tested on: Saccharomyces cerevisiae BY4741 SeMeCo community; assay: mean cell size (pixel area) (pixels); higher = larger cells; details: 10 µM; 24 h; SM minimal medium
Summary of the method: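 A fluorescent Saccharomyces cerevisiae BY4741 community carrying four plasmids was used, with each plasmid complementing one auxotrophy and bearing a fluorescent marker. An overnight preculture at OD600 = 1.0 was diluted to OD600 = 0.3, and 70 µl went into 384-well plates acoustically predosed with drug (final 10 µM) in SM medium for 24 h. After paraformaldehyde fixation, cells were imaged by automated confocal microscopy and analysed in Harmony, giving the mean cell pixel area per well. Each value is the average of 3 replicates. Same SeMeCo high-content imaging drug screen: Selleck FDA-approved drugs at 10 µM, 24 h in SM medium, 384-well plates, 3 replicates.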

[2] = tested on: Saccharomyces cerevisiae BY4741 SeMeCo community; assay: z-score of prototroph abundance vs DMSO median; higher = larger share of this subpopulation than in DMSO controls; details: 10 µM; 24 h; SM minimal medium; subpopulation (auxotrophy): Prototroph
Summary of the method: (§1)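 Subpopulation abundance was reported as a z-score against the median of vehicle wells. The Saccharomyces cerevisiae BY4741 community, carrying four plasmids that each restored one auxotrophy and encoded a distinct fluorescent protein, was grown 24 h in minimal SM medium in 384-well plates holding library drugs at 10 µM final. Cells were paraformaldehyde-fixed and imaged by automated confocal microscopy, with single-auxotroph fluorescent strains used for thresholds and autofluorescence correction.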

[3] = tested on: Saccharomyces cerevisiae BY4741 SeMeCo community; assay: z-score of subpopulation abundance vs DMSO median, subpopulation auxotrophic for M; higher = larger share of this subpopulation than in DMSO controls; details: 10 µM; 24 h; SM minimal medium; subpopulation (auxotrophy): M
Summary of the method: as §1

[4] = tested on: Saccharomyces cerevisiae BY4741 SeMeCo community; assay: z-score of subpopulation abundance vs DMSO median, subpopulation auxotrophic for L; higher = larger share of this subpopulation than in DMSO controls; details: 10 µM; 24 h; SM minimal medium; subpopulation (auxotrophy): L
Summary of the method: as §1

[5] = tested on: Saccharomyces cerevisiae BY4741 SeMeCo community; assay: z-score of subpopulation abundance vs DMSO median, subpopulation auxotrophic for U; higher = larger share of this subpopulation than in DMSO controls; details: 10 µM; 24 h; SM minimal medium; subpopulation (auxotrophy): U
Summary of the method: as §1

[6] = tested on: Saccharomyces cerevisiae BY4741 SeMeCo community; assay: z-score of subpopulation abundance vs DMSO median, subpopulation auxotrophic for H; higher = larger share of this subpopulation than in DMSO controls; details: 10 µM; 24 h; SM minimal medium; subpopulation (auxotrophy): H
Summary of the method: as §1

[7] = tested on: Saccharomyces cerevisiae BY4741 SeMeCo community; assay: z-score of subpopulation abundance vs DMSO median, subpopulation auxotrophic for LU; higher = larger share of this subpopulation than in DMSO controls; details: 10 µM; 24 h; SM minimal medium; subpopulation (auxotrophy): LU
Summary of the method: as §1

[8] = tested on: Saccharomyces cerevisiae BY4741 SeMeCo community; assay: z-score of subpopulation abundance vs DMSO median, subpopulation auxotrophic for HM; higher = larger share of this subpopulation than in DMSO controls; details: 10 µM; 24 h; SM minimal medium; subpopulation (auxotrophy): HM
Summary of the method: as §1

[9] = tested on: Saccharomyces cerevisiae BY4741 SeMeCo community; assay: z-score of subpopulation abundance vs DMSO median, subpopulation auxotrophic for HU; higher = larger share of this subpopulation than in DMSO controls; details: 10 µM; 24 h; SM minimal medium; subpopulation (auxotrophy): HU
Summary of the method: as §1

[10] = tested on: Saccharomyces cerevisiae BY4741 SeMeCo community; assay: z-score of subpopulation abundance vs DMSO median, subpopulation auxotrophic for HL; higher = larger share of this subpopulation than in DMSO controls; details: 10 µM; 24 h; SM minimal medium; subpopulation (auxotrophy): HL
Summary of the method: as §1

[11] = tested on: Saccharomyces cerevisiae BY4741 SeMeCo community; assay: z-score of subpopulation abundance vs DMSO median, subpopulation auxotrophic for HLM; higher = larger share of this subpopulation than in DMSO controls; details: 10 µM; 24 h; SM minimal medium; subpopulation (auxotrophy): HLM
Summary of the method: as §1

[12] = tested on: Saccharomyces cerevisiae BY4741 SeMeCo community; assay: z-score of subpopulation abundance vs DMSO median, subpopulation auxotrophic for HUM; higher = larger share of this subpopulation than in DMSO controls; details: 10 µM; 24 h; SM minimal medium; subpopulation (auxotrophy): HUM
Summary of the method: as §1

[13] = tested on: Saccharomyces cerevisiae BY4741 SeMeCo community; assay: z-score of subpopulation abundance vs DMSO median, subpopulation auxotrophic for LUM; higher = larger share of this subpopulation than in DMSO controls; details: 10 µM; 24 h; SM minimal medium; subpopulation (auxotrophy): LUM
Summary of the method: as §1

[14] = tested on: Saccharomyces cerevisiae BY4741 SeMeCo community; assay: z-score of subpopulation abundance vs DMSO median, subpopulation auxotrophic for UM; higher = larger share of this subpopulation than in DMSO controls; details: 10 µM; 24 h; SM minimal medium; subpopulation (auxotrophy): UM
Summary of the method: as §1

[15] = tested on: Saccharomyces cerevisiae BY4741 SeMeCo community; assay: z-score of subpopulation abundance vs DMSO median, subpopulation auxotrophic for HLUM; higher = larger share of this subpopulation than in DMSO controls; details: 10 µM; 24 h; SM minimal medium; subpopulation (auxotrophy): HLUM
Summary of the method: as §1

[16] = tested on: Saccharomyces cerevisiae BY4741 SeMeCo community; assay: z-score of subpopulation abundance vs DMSO median, subpopulation auxotrophic for LM; higher = larger share of this subpopulation than in DMSO controls; details: 10 µM; 24 h; SM minimal medium; subpopulation (auxotrophy): LM
Summary of the method: as §1

CC#C[C@]1(O)CC[C@H]2[C@@H]3CCC4=CC(=O)CCC4=C3[C@@H](c3ccc(N(C)C)cc3)C[C@@]21C [Mifepristone]
mean cell size [1]: 12.3 ± 0.19 | z-score of prototroph abundance [2]: -1.1 | z-score of subpopulation abundance [3]: 0.43 | z-score of subpopulation abundance [4]: 1.02 | z-score of subpopulation abundance [5]: -0.36 | z-score of subpopulation abundance [6]: 1.2 | z-score of subpopulation abundance [7]: 0.63 | z-score of subpopulation abundance [8]: 1.66 | z-score of subpopulation abundance [9]: 0.29 | z-score of subpopulation abundance [10]: 1.2 | z-score of subpopulation abundance [11]: 0.44 | z-score of subpopulation abundance [12]: 1.71 | z-score of subpopulation abundance [13]: 0.67

CCCCCNC(=N)N/N=C/c1c[nH]c2ccc(OC)cc12 [Tegaserod Maleate]
mean cell size [1]: 12.23 ± 0.022 | z-score of prototroph abundance [2]: -1.66 | z-score of subpopulation abundance [3]: 1.25 | z-score of subpopulation abundance [4]: 2.04 | z-score of subpopulation abundance [7]: 0.84 | z-score of subpopulation abundance [8]: 1.48 | z-score of subpopulation abundance [9]: 0.48 | z-score of subpopulation abundance [14]: -0.55 | z-score of subpopulation abundance [10]: 2.5 | z-score of subpopulation abundance [11]: 1.63 | z-score of subpopulation abundance [12]: 0.89 | z-score of subpopulation abundance [13]: 1.92 | z-score of subpopulation abundance [15]: 1.76

COCCCN1CCC(NC(=O)c2cc(Cl)c(N)c3c2OCC3)CC1 [Prucalopride Succinate]
mean cell size [1]: 12.5 ± 0.32 | z-score of prototroph abundance [2]: -1.55 | z-score of subpopulation abundance [3]: 0.77 | z-score of subpopulation abundance [4]: -0.33 | z-score of subpopulation abundance [5]: 0.93 | z-score of subpopulation abundance [6]: -0.29 | z-score of subpopulation abundance [7]: 0.16 | z-score of subpopulation abundance [16]: -0.18 | z-score of subpopulation abundance [9]: 1.07 | z-score of subpopulation abundance [10]: 0.16 | z-score of subpopulation abundance [11]: 1.1 | z-score of subpopulation abundance [13]: 0.31 | z-score of subpopulation abundance [15]: 2.43

CN(C)CCC=C1c2ccccc2C=Cc2ccccc21 [Cyclobenzaprine HCl]
mean cell size [1]: 12.59 ± 0.046 | z-score of prototroph abundance [2]: -0.37 | z-score of subpopulation abundance [3]: 0 | z-score of subpopulation abundance [4]: -0.14 | z-score of subpopulation abundance [5]: 1.16 | z-score of subpopulation abundance [6]: -0.68 | z-score of subpopulation abundance [7]: -0.04 | z-score of subpopulation abundance [16]: 0.01 | z-score of subpopulation abundance [9]: 0.59 | z-score of subpopulation abundance [14]: 1.09 | z-score of subpopulation abundance [10]: -0.13 | z-score of subpopulation abundance [11]: 0.13 | z-score of subpopulation abundance [12]: -0.09 | z-score of subpopulation abundance [13]: -0.09 | z-score of subpopulation abundance [15]: 0.14

N[C@H]1CONC1=O [L-Cycloserine]
z-score of subpopulation abundance [3]: -3.06 | z-score of subpopulation abundance [5]: -0.91 | z-score of subpopulation abundance [6]: 5.08 | z-score of subpopulation abundance [7]: 1.02 | z-score of subpopulation abundance [16]: 1.19 | z-score of subpopulation abundance [8]: 3.92 | z-score of subpopulation abundance [9]: 1.14 | z-score of subpopulation abundance [14]: -1.17 | z-score of subpopulation abundance [10]: 3.71 | z-score of subpopulation abundance [13]: 1.18 | z-score of subpopulation abundance [15]: 5.78

CCc1nc(N)nc(N)c1-c1ccc(Cl)cc1 [Pyrimethamine]
mean cell size [1]: 12.3 ± 0.38 | z-score of subpopulation abundance [3]: -0.13 | z-score of subpopulation abundance [5]: -0.01 | z-score of subpopulation abundance [6]: -0.47 | z-score of subpopulation abundance [7]: -0.16 | z-score of subpopulation abundance [16]: 0.19 | z-score of subpopulation abundance [8]: -0.27 | z-score of subpopulation abundance [9]: -0.29 | z-score of subpopulation abundance [14]: -0.1 | z-score of subpopulation abundance [10]: -0.25 | z-score of subpopulation abundance [11]: -0.3 | z-score of subpopulation abundance [12]: 0.42 | z-score of subpopulation abundance [13]: 0.49 | z-score of subpopulation abundance [15]: -0.2

CC1(C)[C@H](C(=O)O)N2C(=O)C[C@H]2S1(=O)=O [Sulbactam]
z-score of prototroph abundance [2]: 0.75 | z-score of subpopulation abundance [3]: 0.57 | z-score of subpopulation abundance [5]: -0.63 | z-score of subpopulation abundance [6]: -0.12 | z-score of subpopulation abundance [7]: -0.53 | z-score of subpopulation abundance [16]: 1.07 | z-score of subpopulation abundance [8]: -0.43 | z-score of subpopulation abundance [9]: -0.07 | z-score of subpopulation abundance [10]: -0.53 | z-score of subpopulation abundance [11]: -1.04 | z-score of subpopulation abundance [12]: -0.35 | z-score of subpopulation abundance [13]: -0.1 | z-score of subpopulation abundance [15]: -0.44
